Assay results taken from PubChem BioAssay.
Where “and” joins values, the source holds several entries; their conditions need not be identical. Equal entries are not always repeated. Inconclusive results are not listed. For some assays here: Entries with a potency or affinity are not part of this list. Calls of active or inactive are those of the source.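 Rule for the calls, unless noted: active = normalized viability below 100% at a tested concentration; inactive = the rest.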

Columns and labels:
[1] = biological target: Protein kinase 7 (PK7), Plasmodium falciparum 3D7 (PF3D7_0213400) (UniProt Q7YTF7); assay: inhibition of Plasmodium PK7 catalytic activity – biochemical, TCAMS antimalarial set, Kinase-Glo luminescence (AID 1159587; call rule not given here); conditions: recombinant PfPK7, Kinase-Glo ATP depletion luminescence
Protein kinase 7 (PK7), Plasmodium falciparum 3D7 (PF3D7_0213400), sequence (Q7YTF7 1-343): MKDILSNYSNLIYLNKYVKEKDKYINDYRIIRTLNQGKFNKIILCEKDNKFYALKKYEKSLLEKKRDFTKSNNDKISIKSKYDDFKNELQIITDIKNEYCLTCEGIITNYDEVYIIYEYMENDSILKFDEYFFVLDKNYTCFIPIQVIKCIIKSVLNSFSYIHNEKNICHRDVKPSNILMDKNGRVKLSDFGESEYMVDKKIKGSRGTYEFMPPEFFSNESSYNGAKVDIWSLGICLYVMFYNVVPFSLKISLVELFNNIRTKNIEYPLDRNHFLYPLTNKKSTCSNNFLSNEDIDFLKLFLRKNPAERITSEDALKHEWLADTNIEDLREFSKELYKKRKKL

[2] = biological target: Calcium-dependent protein kinase 4 (Plasmodium falciparum (isolate 3D7)) (UniProt Q8IBS5); assay: PfCDPK4 kinase inhibitors, biochemical, TCAMS library (AID 1159588; cut-off not given, nearly all actives have IC50 up to about 0.91 µM); conditions: recombinant PfCDPK4, Kinase-Glo ATP depletion luminescence
Calcium-dependent protein kinase 4 (Plasmodium falciparum (isolate 3D7)), sequence (Q8IBS5 whole entry, looked up): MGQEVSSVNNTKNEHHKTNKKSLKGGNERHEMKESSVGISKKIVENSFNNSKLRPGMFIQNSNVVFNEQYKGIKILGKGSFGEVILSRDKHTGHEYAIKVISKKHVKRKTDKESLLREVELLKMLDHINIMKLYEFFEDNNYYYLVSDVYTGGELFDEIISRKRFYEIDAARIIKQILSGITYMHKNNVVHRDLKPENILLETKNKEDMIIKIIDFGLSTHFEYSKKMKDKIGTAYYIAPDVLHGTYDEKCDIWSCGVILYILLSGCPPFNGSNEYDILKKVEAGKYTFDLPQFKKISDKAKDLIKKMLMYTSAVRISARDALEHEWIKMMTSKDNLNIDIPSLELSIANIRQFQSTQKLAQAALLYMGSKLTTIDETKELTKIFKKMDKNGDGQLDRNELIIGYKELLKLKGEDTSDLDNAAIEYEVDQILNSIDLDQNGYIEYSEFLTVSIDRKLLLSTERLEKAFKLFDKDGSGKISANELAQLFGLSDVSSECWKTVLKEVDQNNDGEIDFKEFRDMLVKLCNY

[3] = test system: Aerobactin synthetase IucA (Klebsiella pneumoniae); assay: inhibition of K. pneumoniae IucA enzyme – biochemical, Tocris library, absorbance (AID 1345561; call rule not given here;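 note: 100% = enzyme without compound and 0% = no enzyme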); conditions: purified IucA enzyme assay, absorbance (OD) read-out; stronger effect = lower value;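 tested at 8 µM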
[4] = viability loss with induced miR-34 in A549 – imaging, A549 dox-inducible miR-34, nuclei and caspase counts, primary screen (AID 1347080;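 active = compounds whose cell count with miR-34 switched on is under 0.7 times the count with it off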); conditions: A549 miR-34 inducible, Hoechst nuclei count, 48 h
[5] = blockers of cellular phospholipid synthesis – cell-based, LOPAC library, screen 4, primary screen (AID 1347384; call rule not given here); conditions: animal cells, phospholipid biosynthesis inhibition screen; at 10 µM
[6] = modulation of C. elegans fzo-1 (AID 1259413; call rule not given here;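 note: fzo-1 mutant C. elegans worms in liquid wells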); conditions: C. elegans fzo-1 modulator screen, mean read-out; stronger effect = higher value
[7] = viability loss in pontine glioma line – cell-based, SU-DIPG-XIII, MIPE4.0, CellTiter-Glo, qHTS, dose response (AID 1347061; cut-off not given, nearly all actives have AC50 up to about 37 µM;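 note: cells exposed to compound for 48 hours before readout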); conditions: CellTiter-Glo ATP luminescence
[8] = viability loss in pontine glioma line – cell-based, SU-DIPG-XXV, MIPE5.0, CellTiter-Glo, qHTS, dose response (AID 1347065; cut-off not given, nearly all actives have AC50 up to about 26 µM;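 note: cells exposed to compound for 48 hours before ATP readout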); conditions: CellTiter-Glo ATP luminescence
[9] = JHH-DIPG-1 glioma cell viability, MIPE5.0 library, CellTiter-Glo luminescence, qHTS (AID 1347067; cut-off not given, nearly all actives have AC50 up to about 26 µM;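 note: cells exposed to compound for 48 hours before readout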); conditions: JHH-DIPG-1 glioma viability, CellTiter-Glo ATP luminescence
[10] = growth inhibition of DIPG cells – cell-based, MIPE5.0 library, qHTS (AID 1347068; cut-off not given, nearly all actives have IC50 up to about 30 µM); conditions: SU-DIPG-XXV viability
[11] = chitosan synthesis blockers in C. neoformans – flow cytometry, Cibacron Brilliant Red staining (AID 1347148; call rule not given here;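 note: compound exposure lasted three days at 37 degrees C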); conditions: Cryptococcus neoformans chitosan, stronger effect = lower value; at 10 µM unless noted
[12] = compounds altering HSF1 focus formation in cells – imaging, Selleck Cancer Library (AID 1347162; in the data active = plate-normalised HSF1 focus index below about 0.46); conditions: human cells, HSF1 nuclear foci imaging, at 10 µM; SSMD: measured here: HSF1 foci SSMD mean; cell count: measured here: cell number; plate-normalised HSF1 focus index: stronger effect = lower value
[13] = MELAS cybrid and Rieske KO viability enhancers – cell-based, MELAS cybrids, Rieske KO mouse fibroblasts, CellTiter-Glo, primary screen (AID 1508586;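 active = mean z-score across replicates of 1.96 or higher in either the MELAS or the Rieske mutant cell line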;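 note: z relative to plate mean and SD of compound and empty wells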); conditions: low glucose
[14] = drug combination growth inhibition, ovarian cancer – cell-based, oncology-focused library, rucaparib conditional, profiling panel (AID 1508598); conditions: patient-derived ovarian cancer cells, CellTiter-Glo viability, 144 h, stronger effect = lower value
[15] = EMT-state selective cytotoxicity in co-culture – imaging, PC-3E GFP, TEM4-18 mCherry, primary screen (AID 1345086;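 active = compounds killing one labelled cell type while sparing the other, by normalised counts and ratio limits, not self-fluorescent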;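 for all read-outs here: cells exposed to compound for 72 h before imaging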;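 for red/green cell ratio (normalised): normalised mesenchymal count divided by normalised epithelial count so high means epithelial killing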); conditions: PC-3E GFP / TEM4-18 mCherry co-culture, imaging cell counts, at 1 µM; for red/green cell ratio (normalised): actives lie on both sides, counts scaled to control wells, 1 = unselective
[16] = viability loss in pontine glioma line – cell-based, SU-DIPG-XVII, MIPE5.0, CellTiter-Glo, qHTS, dose response (AID 1347060; cut-off not given, nearly all actives have AC50 up to about 26 µM); conditions: CellTiter-Glo ATP luminescence
[17] = viability loss in pontine glioma line – cell-based, JHH-DIPG-1, MIPE4.0, CellTiter-Glo, qHTS, dose response (AID 1347062; cut-off not given, nearly all actives have AC50 up to about 27 µM); conditions: JHH-DIPG-1 viability, CellTiter-Glo ATP luminescence
[18] = viability loss in pontine glioma line – cell-based, SU-DIPG-IV, MIPE4.0, CellTiter-Glo, qHTS, dose response (AID 1347063; cut-off not given, nearly all actives have AC50 up to about 30 µM;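 note: compound exposure lasted 48 hours before the viability readout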); conditions: CellTiter-Glo ATP luminescence
[19] = growth inhibition of DIPG cells – cell-based, MIPE4.0 library, CellTiter-Glo luminescence, qHTS (AID 1347066; cut-off not given, nearly all actives have AC50 up to about 30 µM;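 note: cells exposed to compound for 48 hours before readout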); conditions: SU-DIPG-VI viability, CellTiter-Glo ATP luminescence
[20] = stronger effect = lower value, cell number ratio, induced over uninduced
[21] = measured here: relative caspase fold change +Dox/-Dox
[22] = measured here: total cells with miR-34 induction, stronger effect = lower value
[23] = measured here: total cells without miR-34 induction
[24] = MELAS cybrid survival, CellTiter-Glo 48 h, stronger effect = higher value
[25] = Rieske KO mouse fibroblast survival, CellTiter-Glo 72 h
[26] = measured here: epithelial PC-3E GFP cell survival
[27] = measured here: mesenchymal TEM4-18 mCherry cell survival

CCCCCCCC/C=C\CCCCCCCC(=O)NCc1ccc(O)c(OC)c1
10500 and 5740 and 9140: cell count [4, 22]
9800 and 6180 and 9670: cell count [4, 23]
inactive: outcome [1] | outcome [2] | remaining activity [3] 100% | fold change [4, 20] 1.07 and 0.928 and 0.945 | outcome [5]
0.981 and 1.03 and 0.614: fold change [4, 21]

CN(Cc1cnc2nc(N)nc(N)c2n1)c1ccc(C(=O)N[C@@H](CCC(=O)O)C(=O)O)cc1
7580: cell count [12]
2980 and 3110 and 5280: cell count [4, 22]
2000 and 2580 and 4920: cell count [4, 23]
1.22 and 0.656 and 1.41: fold change [4, 21]
2.25: SSMD [12]
-0.369: z-score [13, 25]
inactive: outcome [1] | outcome [2] | mean signal [6] 204 | remaining activity [3] 114% | outcome [7] | outcome [9] | outcome [10] | fold change [4, 20] 1.49 and 1.21 and 1.07 | fold fluorescence [11] 3.97 [at 117.8 µM] | plate-normalised HSF1 focus index [12] 1.08 | outcome [5] | z-score [13, 24] 1.68 | viability ([14]; at 0.000305 µM, OCI-C5x cells, with rucaparib 10 µM, 100% = cells with rucaparib alone) 110% | viability ([14]; at 0.000305 µM, OCI-C5x cells, without rucaparib) 111% | viability ([14]; at 0.000305 µM, OCI-P5x cells, with rucaparib 20 µM, 100% = cells with rucaparib alone) 113% | viability ([14]; at 0.000305 µM, OCI-P5x cells, without rucaparib) 112% | viability ([14]; at 0.00122 µM, OCI-C5x cells, with rucaparib 10 µM, 100% = cells with rucaparib alone) 104% | viability ([14]; at 0.00122 µM, OCI-P5x cells, with rucaparib 20 µM, 100% = cells with rucaparib alone) 111% | viability ([14]; at 0.00122 µM, OCI-P5x cells, without rucaparib) 109% | viability ([14]; at 0.00488 µM, OCI-C5x cells, with rucaparib 10 µM, 100% = cells with rucaparib alone) 113% | viability ([14]; at 0.00488 µM, OCI-C5x cells, without rucaparib) 106% | viability ([14]; at 0.00488 µM, OCI-P5x cells, with rucaparib 20 µM, 100% = cells with rucaparib alone) 111% | viability ([14]; at 0.00488 µM, OCI-P5x cells, without rucaparib) 111% | viability ([14]; at 0.0195 µM, OCI-C5x cells, with rucaparib 10 µM, 100% = cells with rucaparib alone) 105% | viability ([14]; at 0.0195 µM, OCI-C5x cells, without rucaparib) 103% | viability ([14]; at 0.0195 µM, OCI-P5x cells, with rucaparib 20 µM, 100% = cells with rucaparib alone) 103% | viability ([14]; at 0.0195 µM, OCI-P5x cells, without rucaparib) 105% | viability ([14]; at 0.0781 µM, OCI-P5x cells, with rucaparib 20 µM, 100% = cells with rucaparib alone) 110% | viability ([14]; at 0.313 µM, OCI-P5x cells, with rucaparib 20 µM, 100% = cells with rucaparib alone) 104% | viability ([14]; at 1.25 µM, OCI-P5x cells, with rucaparib 20 µM, 100% = cells with rucaparib alone) 101%
active: AC50 [8] 417 nM | viability ([14]; at 0.00122 µM, OCI-C5x cells, without rucaparib) 91.8% | viability ([14]; at 0.0781 µM, OCI-C5x cells, with rucaparib 10 µM, 100% = cells with rucaparib alone) 59.6% | viability ([14]; at 0.0781 µM, OCI-C5x cells, without rucaparib) 35.7% | viability ([14]; at 0.0781 µM, OCI-P5x cells, without rucaparib) 98.3% | viability ([14]; at 0.313 µM, OCI-C5x cells, with rucaparib 10 µM, 100% = cells with rucaparib alone) 18.2% | viability ([14]; at 0.313 µM, OCI-C5x cells, without rucaparib) 17.2% | viability ([14]; at 0.313 µM, OCI-P5x cells, without rucaparib) 93.3% | viability ([14]; at 1.25 µM, OCI-C5x cells, with rucaparib 10 µM, 100% = cells with rucaparib alone) 17.8% | viability ([14]; at 1.25 µM, OCI-C5x cells, without rucaparib) 16.5% | viability ([14]; at 1.25 µM, OCI-P5x cells, without rucaparib) 90.7% | viability ([14]; at 5 µM, OCI-C5x cells, with rucaparib 10 µM, 100% = cells with rucaparib alone) 27.2% | viability ([14]; at 5 µM, OCI-C5x cells, without rucaparib) 26% | viability ([14]; at 5 µM, OCI-P5x cells, with rucaparib 20 µM, 100% = cells with rucaparib alone) 94% | viability ([14]; at 5 µM, OCI-P5x cells, without rucaparib) 87.3%

CCOc1cc(CC(=O)N[C@@H](CC(C)C)c2ccccc2N2CCCCC2)ccc1C(=O)O
1.2: normalised cell number [15, 26]
inactive: mean signal [6] 247 | red/green cell ratio (normalised) [15] 0.96 | remaining activity [3] 120% | outcome [16] | outcome [17] | outcome [18] | outcome [8] | outcome [19] | outcome [9] | outcome [10] | fold change [4, 20] 0.924 and 0.888 and 0.976 | z-score [13, 24] -0.407
0.881 and 1.49 and 4.38: fold change [4, 21]
8510 and 8490 and 12000: cell count [4, 22]
0.416: z-score [13, 25]
1.16: normalised cell number [15, 27]
9210 and 9560 and 12300: cell count [4, 23]

CO[C@H]1C=CO[C@@]2(C)Oc3c(C)c(O)c4c(O)c(c(/C=N/N5CCN(C)CC5)c(O)c4c3C2=O)NC(=O)/C(C)=C\C=C[C@H](C)[C@H](O)[C@@H](C)[C@@H](O)[C@@H](C)[C@H](OC(C)=O)[C@@H]1C
inactive: mean signal [6] 243

CCOc1ccc2nc3cc(N)ccc3c(N)c2c1
0.62: normalised cell number [15, 26]
4090 and 7950: cell count [4, 23]
2.5 and 0.759: fold change [4, 21]
0.65: normalised cell number [15, 27]
inactive: outcome [1] | outcome [2] | red/green cell ratio (normalised) [15] 1.04 | fold change [4, 20] 0.785 and 0.928
4.68: z-score [13, 25]
3210 and 7370: cell count [4, 22]
active: z-score [13, 24] 7.85
